# Shown is part of a subset that was picked to be rich in the strongest signals.
# What was measured:
# Experiment in all cases: glycan array binding signal (z-score within array); higher = stronger binding
# Settings in all cases: glycan notation: IUPAC condensed, linker removed
# [1] = target: Fuc(a1-2)Gal(b1-3)GalNAc(b1-4)[Neu5Ac(a2-3)]Gal(b1-4)Glc
# In short: (§1)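 Arrays were curated from the Consortium for Functional Glycomics database, 3228 in total, and kept only where the protein sequence was available. Binding is expressed as a within-array Z-score. This score was averaged across arrays of the same protein sequence at different concentrations or buffers and across linkers, and negative values can be read as non-binding.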
# [2] = target: Fuc(a1-2)Gal(b1-3)GlcNAc
# In short: as §1
# [3] = target: Fuc(a1-2)Gal(b1-3)GlcNAc(b1-2)Man(a1-3)[Fuc(a1-2)Gal(b1-3)GlcNAc(b1-2)Man(a1-6)]Man(b1-4)GlcNAc(b1-4)GlcNAc
# In short: as §1
# [4] = target: Fuc(a1-2)Gal(b1-4)GlcNAc(b1-3)Gal(b1-4)GlcNAc
# In short: as §1
# [5] = target: Fuc(a1-2)Gal(b1-4)GlcNAc(b1-3)Gal(b1-4)GlcNAc(b1-2)Man(a1-3)[Fuc(a1-2)Gal(b1-4)GlcNAc(b1-3)Gal(b1-4)GlcNAc(b1-2)Man(a1-6)]Man(b1-4)GlcNAc(b1-4)GlcNAc
# In short: as §1
# [6] = target: Fuc(a1-2)Gal(b1-4)[Fuc(a1-3)]GlcNAc(b1-3)GalNAc
# In short: as §1
# [7] = target: Fuc(a1-2)Gal6S(b1-4)Glc6S
# In short: as §1
# [8] = target: Fuc(a1-2)[Gal(a1-3)]Gal(b1-4)GlcNAc(b1-2)Man(a1-3)[Fuc(a1-2)[Gal(a1-3)]Gal(b1-4)GlcNAc(b1-2)Man(a1-6)]Man(b1-4)GlcNAc(b1-4)GlcNAc
# In short: as §1
# [9] = target: Fuc(a1-2)[Gal(a1-4)]Gal(b1-4)GlcNAc
# In short: as §1
# [10] = target: Gal(a1-3)Gal(b1-3)[Fuc(a1-4)]GlcNAc(b1-2)Man(a1-3)[Gal(a1-3)Gal(b1-3)[Fuc(a1-4)]GlcNAc(b1-2)Man(a1-6)]Man(b1-4)GlcNAc(b1-4)GlcNAc
# In short: as §1
# [11] = target: Gal(a1-3)Gal(b1-4)Glc
# In short: as §1
# [12] = target: Gal(a1-3)Gal(b1-4)[Fuc(a1-3)]GlcNAc
# In short: as §1
# [13] = target: Gal(a1-3)GalNAc
# In short: as §1
# [14] = target: Gal(a1-4)Gal(b1-3)GlcNAc(b1-2)Man(a1-3)[Gal(a1-4)Gal(b1-3)GlcNAc(b1-2)Man(a1-6)]Man(b1-4)GlcNAc(b1-4)GlcNAc
# In short: as §1
# [15] = target: Gal(a1-4)Gal(b1-4)GlcNAc(b1-2)Man(a1-3)[Gal(a1-4)Gal(b1-4)GlcNAc(b1-2)Man(a1-6)]Man(b1-4)GlcNAc(b1-4)GlcNAc
# In short: as §1
# [16] = target: Gal(a1-4)Gal(b1-4)GlcNAc(b1-3)Gal(b1-4)Glc
# In short: as §1
# [17] = target: Gal(b1-3)GlcNAc
# In short: as §1
# [18] = target: Gal(b1-3)GlcNAc(b1-3)Gal(b1-4)GlcNAc(b1-3)Gal(b1-4)GlcNAc(b1-2)[Gal(b1-3)GlcNAc(b1-3)Gal(b1-4)GlcNAc(b1-3)Gal(b1-4)GlcNAc(b1-6)]Man(a1-6)[Gal(b1-3)GlcNAc(b1-3)Gal(b1-4)GlcNAc(b1-3)Gal(b1-4)GlcNAc(b1-2)Man(a1-3)]Man(b1-4)GlcNAc(b1-4)[Fuc(a1-6)]GlcNAc
# In short: as §1
# [19] = target: Gal(b1-3)GlcNAc(b1-3)GalNAc
# In short: as §1
# [20] = target: Gal(b1-3)[Fuc(a1-4)]GlcNAc(b1-6)GalNAc
# In short: as §1
# [21] = target: Gal(b1-4)GlcNAc(b1-3)Gal(b1-4)GlcNAc(b1-3)Gal(b1-4)GlcNAc(b1-2)[Gal(b1-4)GlcNAc(b1-3)Gal(b1-4)GlcNAc(b1-3)Gal(b1-4)GlcNAc(b1-6)]Man(a1-6)[Gal(b1-4)GlcNAc(b1-3)Gal(b1-4)GlcNAc(b1-3)Gal(b1-4)GlcNAc(b1-2)Man(a1-3)]Man(b1-4)GlcNAc(b1-4)[Fuc(a1-6)]GlcNAc
# In short: as §1
# [22] = target: Gal(b1-4)GlcNAc(b1-3)Gal(b1-4)GlcNAc(b1-3)Gal(b1-4)GlcNAc(b1-3)Gal(b1-4)GlcNAc(b1-2)[Gal(b1-4)GlcNAc(b1-3)Gal(b1-4)GlcNAc(b1-3)Gal(b1-4)GlcNAc(b1-3)Gal(b1-4)GlcNAc(b1-6)]Man(a1-6)[Gal(b1-4)GlcNAc(b1-3)Gal(b1-4)GlcNAc(b1-3)Gal(b1-4)GlcNAc(b1-3)Gal(b1-4)GlcNAc(b1-2)Man(a1-3)]Man(b1-4)GlcNAc(b1-4)[Fuc(a1-6)]GlcNAc
# In short: as §1
# [23] = target: Gal(b1-4)GlcNAc(b1-3)Gal(b1-4)GlcNAc(b1-3)Gal(b1-4)GlcNAc(b1-3)Gal(b1-4)GlcNAc(b1-3)Gal(b1-4)GlcNAc(b1-2)Man(a1-3)[Gal(b1-4)GlcNAc(b1-3)Gal(b1-4)GlcNAc(b1-3)Gal(b1-4)GlcNAc(b1-3)Gal(b1-4)GlcNAc(b1-3)Gal(b1-4)GlcNAc(b1-2)Man(a1-6)]Man(b1-4)GlcNAc(b1-4)[Fuc(a1-6)]GlcNAc
# In short: as §1
binder,measurement,setting,value
PX9961U-pdi-543-24-543 (Parabacteroides distasonis) (protein) EEPVGEFLPGQVESEENIEGIVTGAYAVLDGYYASDAINSGCSNWQFGDVVSDDAYKGGGGTGDQNQIHLMEIFNANPTGIDFEARWAALYEGIKRCNQAIRLLNGSEVKNKEQRLAEMRFLRGHYYFNLKIIYNQIPWIDETLVDPNEYNKKSNIEFSSDQLWEKILEEFSAAYKVLPESQADYGRPTKMAARAYMAKVYLYQSKWKECLEACDEVIQSGKYELFPDFRNVFLPENDNCSEIIFAIQLSINDGSPNNENGSYGDRLLPPGGPYPVYGFLRPTQNLVNAYKTDVKGLPYNDGKDVSENDYVDVRLDHTLARPNIPFMDVQLYDWTPREASVYGPYSPKKRLVSLNSTYYSPIWPYVNALNFYVIRYADLLLWRAEAAIETGDLETGRKYINMIRERAKNTQHVKTMDQSQDAANYKVGVYDEPFKSKNEAVQALRMERRLEMAHEGIRFFDLVRWGVADEVINAYIAKEKVFRSHLQNAHFVKGKHEYFPIPQSMIDICGTEVMKQNPGY,glycan array binding signal (z-score),[1],-0.337
same,glycan array binding signal (z-score),[2],-0.324
same,glycan array binding signal (z-score),[3],7.29
same,glycan array binding signal (z-score),[4],-0.463
same,glycan array binding signal (z-score),[5],-0.241
same,glycan array binding signal (z-score),[6],3.47
same,glycan array binding signal (z-score),[7],-0.226
same,glycan array binding signal (z-score),[8],8.53
same,glycan array binding signal (z-score),[9],-0.379
same,glycan array binding signal (z-score),[10],4.38
same,glycan array binding signal (z-score),[11],-0.175
same,glycan array binding signal (z-score),[12],0.287
same,glycan array binding signal (z-score),[13],-0.348
same,glycan array binding signal (z-score),[14],-0.428
same,glycan array binding signal (z-score),[15],2.13
same,glycan array binding signal (z-score),[16],-0.389
same,glycan array binding signal (z-score),[17],-0.43
same,glycan array binding signal (z-score),[18],4.42
same,glycan array binding signal (z-score),[19],-0.385
same,glycan array binding signal (z-score),[20],3.44
same,glycan array binding signal (z-score),[21],6.31
same,glycan array binding signal (z-score),[22],3.38
same,glycan array binding signal (z-score),[23],7.11
